The text below walks through data of PubChem BioAssay (EPA / NIEHS).

The nature of assay [1]: ATG_TCF_b_cat_CIS: Attagene CIS-FACTORIAL HepG2 Assay for human T-Cell-Factor with beta-catenin (TCF/b-cat) (AID 2282965; active = hit-call score of the fitted dose curve at least 0.9, where 1 is the maximum; inactive = score below 0.9). Conditions: HepG2 TCF/beta-catenin cis-reporter transcription, actives raise or lower the signal. Put shortly: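 Cells of the HepG2 line carry transiently transfected reporter units whose promoters respond to endogenous factors. Twenty-four hours post-dosing, reporter mRNA induction is measured by fluorescent RT-PCR and capillary electrophoresis, with DMSO as baseline.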

Assay [2] in a line: ATG_TAL_CIS: Attagene CIS-FACTORIAL HepG2 Assay for human TAL Basal Promoter (AID 2282966; active = hit-call score of the fitted dose curve at least 0.9, where 1 is the maximum; inactive = score below 0.9;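 also: background control endpoint measuring basal TAL promoter reporter mRNA not a specific factor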). Conditions: HepG2 Attagene cis-factorial TAL promoter reporter; actives raise or lower the signal. Put shortly:
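Basal-promoter background-control endpoint from a multiplexed HepG2 reporter panel. Cells were exposed 24 h, then reporter mRNA was read by RT-PCR/CE fluorescence and fitted in both directions relative to DMSO.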

Assay [3] in a line: ATG_TGFb_CIS: Attagene CIS-FACTORIAL HepG2 Assay for human Transforming Growth Factor (TGF) (AID 2282967; active = hit-call score of the fitted dose curve at least 0.9, where 1 is the maximum; inactive = score below 0.9). To be noted: HepG2 Attagene CIS TGFb reporter, mRNA transcription; actives raise or lower the signal. Put shortly: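 Transcript-level reporter readout: HepG2 transfectants, 24 h exposure, RNA to cDNA, reporter-specific PCR, fluorescent primer extension, capillary sizing against ROX standards. Gain- or loss-of-signal relative to DMSO.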

Assay [4] is described as follows: ATG_VDRE_CIS: Attagene CIS-FACTORIAL HepG2 Assay for human Vitamin D Receptor Element (VDRE) (AID 2282968; active = hit-call score of the fitted dose curve at least 0.9, where 1 is the maximum; inactive = score below 0.9). To be noted: HepG2 VDRE cis-reporter transcription, actives raise or lower the signal. Put shortly: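 Compounds were applied for 24 h to HepG2 cells transfected with promoter-regulated reporter units. Total RNA was reverse-transcribed, and reporter amplicons were fluorescently labelled and sized by capillary electrophoresis.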

In assay [5] the target is Nuclear receptor subfamily 1 group I member 3 (Homo sapiens) (UniProt Q14994). Description: ATG_CAR_TRANS: Attagene TRANS-FACTORIAL HepG2 Assay for human Constitutive Androstane Receptor (CAR) (AID 2282969).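 Also: activators raise reporter mRNA above DMSO so AC50 marks induction.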 To be noted: HepG2 Attagene TRANS-FACTORIAL CAR reporter. Put shortly:
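Transiently transfected HepG2, multiplex TRANS reporters (CAR-Gal4 chimera driving GAL4-UAS reporter). 24 h dosing. Readout: reporter transcript by RT-PCR + capillary electrophoresis, fluorescence intensity; positive direction vs DMSO.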

In assay [6] the target is Estrogen receptor (Homo sapiens) (UniProt P03372). Description: ATG_ERa_TRANS: Attagene TRANS-FACTORIAL HepG2 Assay for human Estrogen Receptor alpha (ERa) (AID 2282970). To be noted: HepG2 Attagene TRANS ERa GAL4 reporter, mRNA. In a few lines: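 Gal4-fusion ERa transactivation, measured as reporter transcript level in transiently transfected HepG2 cells. Exposure 24 h; RT-PCR plus capillary electrophoresis with fluorescence detection.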
Estrogen receptor (Homo sapiens), sequence (P03372 whole entry, looked up, the tested form may be a part): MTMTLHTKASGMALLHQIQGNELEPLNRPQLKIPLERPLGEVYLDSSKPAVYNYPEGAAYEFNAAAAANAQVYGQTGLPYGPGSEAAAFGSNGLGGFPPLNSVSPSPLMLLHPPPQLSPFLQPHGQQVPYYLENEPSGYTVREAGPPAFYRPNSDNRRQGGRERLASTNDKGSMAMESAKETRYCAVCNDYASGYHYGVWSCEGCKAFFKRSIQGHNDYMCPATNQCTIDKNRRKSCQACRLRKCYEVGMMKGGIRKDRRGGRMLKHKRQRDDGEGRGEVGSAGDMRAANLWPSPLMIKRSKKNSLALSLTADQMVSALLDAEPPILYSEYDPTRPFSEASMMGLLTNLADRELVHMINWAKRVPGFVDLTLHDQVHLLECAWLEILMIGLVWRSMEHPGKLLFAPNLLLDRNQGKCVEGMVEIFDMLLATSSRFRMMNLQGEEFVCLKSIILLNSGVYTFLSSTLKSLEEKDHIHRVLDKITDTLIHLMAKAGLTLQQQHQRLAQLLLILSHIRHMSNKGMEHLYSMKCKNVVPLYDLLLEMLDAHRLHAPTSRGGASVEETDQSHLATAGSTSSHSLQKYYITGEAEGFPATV

Assay [7] has as its target Steroid hormone receptor ERR1 (Homo sapiens) (UniProt P11474). Description: ATG_ERRa_TRANS: Attagene TRANS-FACTORIAL HepG2 Assay for human Estrogen-Related Receptor alpha (ERRa) (AID 2282971). To be noted: HepG2 Attagene TRANS reporter, ERRa transactivation. Put shortly: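 HepG2 cells transiently transfected with GAL4-UAS reporter units and chimeric NR-Gal4 constructs; after 24 hour compound incubation, reporter mRNA quantified by RT-PCR, fluorescent labelling and capillary electrophoresis, gain of signal versus DMSO.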

Assay [8] has as its target X-box-binding protein 1 (Homo sapiens) (UniProt P17861). Description: ATG_Xbp1_CIS: Attagene CIS-FACTORIAL HepG2 Assay for human X-box Binding Protein 1 (XBP1) (AID 2282972; active = hit-call score of the fitted dose curve at least 0.9, where 1 is the maximum; inactive = score below 0.9). Conditions: HepG2 XBP1 cis-element reporter, Attagene multiplex; actives raise or lower the signal. Put shortly:
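Changes in reporter transcript abundance, read by RT-PCR and capillary electrophoresis, reflect endogenous transcription factor activity. Transfected HepG2 cells received compound for 24 hours; DMSO defined baseline for bidirectional analysis.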

For assay [9], the target named is Estrogen-related receptor gamma (Homo sapiens) (UniProt P62508). Description: ATG_ERRg_TRANS: Attagene TRANS-FACTORIAL HepG2 Assay for human Estrogen-Related Receptor gamma (ERRg) (AID 2282977).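 Also: hits increase reporter signal over DMSO so potencies reflect activators.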 To be noted: HepG2 Attagene TRANS reporter, ERRg transactivation. In a few lines:
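Exogenous NR-Gal4 chimera activity measured as reporter transcript induction after 24 h in transiently transfected HepG2 cells. RNA reverse-transcribed, PCR-amplified, 6-FAM-labelled and resolved by capillary electrophoresis; increase over DMSO baseline.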

Assay [10] addresses Bile acid receptor (Homo sapiens) (UniProt Q96RI1). Description: ATG_FXR_TRANS: Attagene TRANS-FACTORIAL HepG2 Assay for Farnesoid X Receptor (FXR) (AID 2282979).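 Also: hits raise reporter mRNA above DMSO so AC50 marks FXR activation.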 To be noted: HepG2 Attagene TRANS FXR-GAL4 reporter transcription. In a few lines:
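HepG2 cells were transiently transfected with GAL4-UAS reporters driven by chimeric NR-Gal4 proteins and dosed for 24 h. Reporter mRNA was quantified by RT-PCR, fluorescent labelling, HpaI digestion and capillary electrophoresis, with gain of signal scored versus DMSO.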

The target in assay [11] is Oxysterols receptor LXR-alpha (Homo sapiens) (UniProt Q13133). Description: ATG_LXRa_TRANS: Attagene TRANS-FACTORIAL HepG2 Assay for human Liver X Receptor alpha (LXRa) (AID 2282980). To be noted: HepG2 Attagene TRANS reporter, LXRa transactivation. Put shortly: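 HepG2 cells transiently transfected with GAL4-UAS reporter units for chimeric NR-Gal4 proteins, exposed to chemicals for 24 h. Reporter mRNA quantified by RT-PCR and capillary electrophoresis; gain of signal fitted relative to DMSO.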
Oxysterols receptor LXR-alpha (Homo sapiens), sequence (Q13133 whole entry, looked up, the tested form may be a part): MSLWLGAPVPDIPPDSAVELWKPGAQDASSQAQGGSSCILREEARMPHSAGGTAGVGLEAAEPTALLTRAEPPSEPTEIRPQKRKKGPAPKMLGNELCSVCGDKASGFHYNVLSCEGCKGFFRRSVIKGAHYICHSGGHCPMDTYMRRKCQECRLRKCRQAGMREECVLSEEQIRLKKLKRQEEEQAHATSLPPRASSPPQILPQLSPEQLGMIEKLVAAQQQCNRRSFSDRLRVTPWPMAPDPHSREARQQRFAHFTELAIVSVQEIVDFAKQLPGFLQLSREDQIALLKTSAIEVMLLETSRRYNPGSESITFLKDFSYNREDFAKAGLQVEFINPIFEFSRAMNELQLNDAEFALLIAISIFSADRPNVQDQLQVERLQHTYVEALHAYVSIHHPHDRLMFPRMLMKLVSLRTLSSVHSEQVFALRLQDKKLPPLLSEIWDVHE

The nature of assay [12]: ATG_M_06_TRANS: Attagene TRANS-FACTORIAL HepG2 Assay for M06 Transcription Factor (Internal Marker) (AID 2282983). To be noted: HepG2 Attagene TRANS M06 internal marker reporter. In a few lines: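 mRNA levels of a reporter transcript, quantified as FAM fluorescence on capillary electrophoresis, served as readout. HepG2 cells expressing exogenous GAL4-chimera reporter constructs were exposed for 24 h. Gain of signal over DMSO was evaluated.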

Assay [13] in a line: ATG_M_32_TRANS: Attagene TRANS-FACTORIAL HepG2 Assay for M32 Transcription Factor (Internal Marker) (AID 2282984). To be noted: HepG2 Attagene TRANS M32 internal marker reporter. In a few lines: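 Internal-marker readout from a multiplexed transcription reporter panel. HepG2 cells were transfected with GAL4-UAS reporter units, treated 24 hours, and reporter transcript levels determined by fluorescence after RT-PCR and capillary separation.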

Assay [14] addresses Nuclear receptor subfamily 4 group A member 2 (Homo sapiens) (UniProt P43354). Briefly: ATG_NURR1_TRANS: Attagene TRANS-FACTORIAL HepG2 Assay for human Nuclear Receptor Related Protein 1 (NURR1) (AID 2282985). To be noted: HepG2 Attagene TRANS reporter, mRNA readout. In a few lines: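 Endpoint: reporter mRNA increase relative to DMSO. HepG2 cells transfected with reporter units, treated 24 h; RNA processed by RT-PCR, labelling, HpaI digestion and capillary electrophoresis.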

Assay [15] deals with Transcriptional activator Myb (Homo sapiens) (UniProt P10242). Briefly: ATG_Myb_CIS: Attagene CIS-FACTORIAL HepG2 Assay for human Myeloblastosis (Myb) Proto-Oncogene Transcription Factor (AID 2282986; active = hit-call score of the fitted dose curve at least 0.9, where 1 is the maximum; inactive = score below 0.9). Conditions: HepG2 Attagene CIS-FACTORIAL Myb reporter transcription; actives raise or lower the signal. Put shortly: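 Steps: transfect HepG2 with cis-regulated reporter units; dose with chemical for 24 h; isolate RNA, reverse-transcribe, PCR-amplify and FAM-label reporter sequences; digest with HpaI; resolve by capillary electrophoresis. Activity fitted in both directions relative to DMSO.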
Transcriptional activator Myb (Homo sapiens), sequence (P10242 whole entry, looked up): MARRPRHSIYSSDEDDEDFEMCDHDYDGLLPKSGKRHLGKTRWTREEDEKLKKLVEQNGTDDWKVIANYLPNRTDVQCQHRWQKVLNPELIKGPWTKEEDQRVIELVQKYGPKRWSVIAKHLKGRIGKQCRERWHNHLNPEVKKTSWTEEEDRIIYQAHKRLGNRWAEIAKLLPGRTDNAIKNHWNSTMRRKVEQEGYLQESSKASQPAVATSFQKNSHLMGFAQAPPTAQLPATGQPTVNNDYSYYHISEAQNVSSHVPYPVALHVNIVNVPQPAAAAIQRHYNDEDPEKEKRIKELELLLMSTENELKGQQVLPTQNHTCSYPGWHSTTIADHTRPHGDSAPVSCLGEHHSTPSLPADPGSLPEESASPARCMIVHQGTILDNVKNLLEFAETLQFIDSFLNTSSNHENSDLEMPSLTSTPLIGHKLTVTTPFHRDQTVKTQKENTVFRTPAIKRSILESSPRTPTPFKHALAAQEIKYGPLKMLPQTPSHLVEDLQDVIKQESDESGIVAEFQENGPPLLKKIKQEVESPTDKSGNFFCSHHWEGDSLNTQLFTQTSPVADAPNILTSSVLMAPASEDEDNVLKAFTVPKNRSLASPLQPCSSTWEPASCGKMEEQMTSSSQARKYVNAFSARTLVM

A short description of assay [16]: ATG_M_19_TRANS: Attagene TRANS-FACTORIAL HepG2 Assay for M19 Transcription Factor (Internal Marker) (AID 2282974). To be noted: HepG2 Attagene TRANS-FACTORIAL M19 internal marker reporter. Put shortly: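 Cells: human HepG2, transiently transfected with multiplexed reporter transcription units. Exposure: 24 h. Detection: RT-PCR of reporter mRNA with capillary electrophoresis. Analysis: gain-of-signal vs DMSO.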

Assay [17] is described as follows: ATG_GAL4_TRANS: Attagene TRANS-FACTORIAL HepG2 Assay for GAL4 (Internal Marker) (AID 2282976). Conditions: HepG2 Attagene TRANS GAL4 internal marker reporter. Put shortly:
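Background-control readout: GAL4-UAS reporter transcript in transiently transfected HepG2 cells after 24 h compound exposure. Measured by RT-PCR, 6-FAM primer extension, HpaI digest and capillary electrophoresis; gain-of-signal fit versus DMSO.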

The target in assay [18] is Oxysterols receptor LXR-beta (Homo sapiens) (UniProt P55055). Briefly: ATG_LXRb_TRANS: Attagene TRANS-FACTORIAL HepG2 Assay for human Liver X Receptor beta (LXRb) (AID 2282981). Conditions: HepG2 Attagene TRANS GAL4-LXRb reporter, mRNA. In a few lines:
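Multiplexed reporter assay, HepG2, 24 h dosing. Fluorescence of labelled RT-PCR products after capillary electrophoresis gives transcript level; positive fitting direction relative to DMSO.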

For assay [19], the target named is Hepatocyte nuclear factor 4-alpha (Homo sapiens) (UniProt P41235). Briefly: ATG_HNF4a_TRANS: Attagene TRANS-FACTORIAL HepG2 Assay for human Hepatocyte Nuclear Factor 4 alpha (HNF4a) (AID 2282982). To be noted: HepG2 HNF4a transactivation reporter, mRNA readout. In a few lines: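 Endpoint reflects transcriptional activation of a GAL4-UAS reporter by an HNF4a-GAL4 chimera in transfected HepG2 cells, 24 h post-dosing. Fluorescence from RT-PCR products separated by capillary electrophoresis; DMSO baseline.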

Records with an inconclusive call do not appear. Activity calls are given as the source filed them. The calls were made as follows, unless noted: active = hit-call score of the fitted dose curve at least 0.9, where 1 is the maximum; inconclusive = response in the unintended direction; inactive = score below 0.9.

Nuclear receptor subfamily 4 group A member 2 (Homo sapiens), sequence (P43354 whole entry, looked up): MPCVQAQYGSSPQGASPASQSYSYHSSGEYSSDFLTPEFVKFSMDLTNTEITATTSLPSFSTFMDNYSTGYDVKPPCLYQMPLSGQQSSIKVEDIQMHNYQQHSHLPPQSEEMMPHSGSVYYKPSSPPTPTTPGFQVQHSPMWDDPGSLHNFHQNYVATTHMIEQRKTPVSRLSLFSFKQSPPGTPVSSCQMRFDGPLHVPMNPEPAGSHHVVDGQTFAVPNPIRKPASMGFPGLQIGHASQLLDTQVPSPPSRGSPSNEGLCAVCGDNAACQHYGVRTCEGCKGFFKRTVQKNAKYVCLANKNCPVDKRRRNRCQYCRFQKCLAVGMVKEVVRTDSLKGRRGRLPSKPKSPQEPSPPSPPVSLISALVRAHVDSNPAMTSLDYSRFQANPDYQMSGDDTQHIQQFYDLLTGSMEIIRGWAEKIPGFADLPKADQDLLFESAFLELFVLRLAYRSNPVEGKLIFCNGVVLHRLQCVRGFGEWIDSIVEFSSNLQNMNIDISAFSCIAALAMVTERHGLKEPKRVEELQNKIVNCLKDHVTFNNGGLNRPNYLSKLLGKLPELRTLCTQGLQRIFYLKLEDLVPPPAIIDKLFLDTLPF
Nuclear receptor subfamily 1 group I member 3 (Homo sapiens), sequence (Q14994 whole entry, looked up, the tested form may be a part): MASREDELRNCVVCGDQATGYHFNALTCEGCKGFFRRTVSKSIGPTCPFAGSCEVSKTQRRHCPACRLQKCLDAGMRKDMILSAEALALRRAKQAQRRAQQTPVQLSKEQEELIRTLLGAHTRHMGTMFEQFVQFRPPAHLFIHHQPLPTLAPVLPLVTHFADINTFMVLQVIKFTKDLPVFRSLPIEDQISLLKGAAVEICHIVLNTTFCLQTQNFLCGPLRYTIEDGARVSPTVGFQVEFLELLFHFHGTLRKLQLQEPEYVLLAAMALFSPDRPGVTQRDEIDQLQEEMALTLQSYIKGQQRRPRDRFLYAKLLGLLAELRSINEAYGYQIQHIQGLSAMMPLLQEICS
Bile acid receptor (Homo sapiens), sequence (Q96RI1 whole entry, looked up, the tested form may be a part): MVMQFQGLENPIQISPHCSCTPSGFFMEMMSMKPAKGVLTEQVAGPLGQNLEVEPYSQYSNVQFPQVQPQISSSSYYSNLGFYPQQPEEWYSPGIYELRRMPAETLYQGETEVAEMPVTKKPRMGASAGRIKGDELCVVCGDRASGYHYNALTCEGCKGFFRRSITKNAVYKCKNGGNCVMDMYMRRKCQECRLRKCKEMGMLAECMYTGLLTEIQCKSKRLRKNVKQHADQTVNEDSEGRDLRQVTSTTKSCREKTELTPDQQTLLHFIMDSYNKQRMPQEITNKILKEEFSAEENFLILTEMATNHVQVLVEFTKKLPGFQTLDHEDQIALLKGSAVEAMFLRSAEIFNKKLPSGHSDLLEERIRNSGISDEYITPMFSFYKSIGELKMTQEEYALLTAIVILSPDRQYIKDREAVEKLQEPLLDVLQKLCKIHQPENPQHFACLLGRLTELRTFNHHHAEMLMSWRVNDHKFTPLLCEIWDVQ
X-box-binding protein 1 (Homo sapiens), sequence (P17861 whole entry, looked up): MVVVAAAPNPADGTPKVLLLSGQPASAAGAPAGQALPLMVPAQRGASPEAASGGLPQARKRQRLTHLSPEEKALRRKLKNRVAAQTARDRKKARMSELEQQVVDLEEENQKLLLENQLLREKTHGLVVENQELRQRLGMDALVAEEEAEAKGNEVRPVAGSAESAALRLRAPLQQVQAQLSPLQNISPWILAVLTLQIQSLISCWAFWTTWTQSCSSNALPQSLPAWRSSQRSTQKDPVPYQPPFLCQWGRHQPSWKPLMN
Steroid hormone receptor ERR1 (Homo sapiens), sequence (P11474 whole entry, looked up, the tested form may be a part): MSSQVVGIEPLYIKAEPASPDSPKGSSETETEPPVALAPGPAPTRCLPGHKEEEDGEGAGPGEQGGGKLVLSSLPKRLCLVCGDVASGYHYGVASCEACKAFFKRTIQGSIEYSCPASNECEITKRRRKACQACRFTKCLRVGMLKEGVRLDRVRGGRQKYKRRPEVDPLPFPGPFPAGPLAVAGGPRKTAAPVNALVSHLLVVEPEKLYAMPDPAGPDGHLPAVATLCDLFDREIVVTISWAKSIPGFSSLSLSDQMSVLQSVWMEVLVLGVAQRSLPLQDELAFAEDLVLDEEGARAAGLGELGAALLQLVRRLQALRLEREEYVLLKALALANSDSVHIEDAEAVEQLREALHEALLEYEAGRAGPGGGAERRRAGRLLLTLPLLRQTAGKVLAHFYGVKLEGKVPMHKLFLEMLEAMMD
Oxysterols receptor LXR-beta (Homo sapiens), sequence (P55055 whole entry, looked up, the tested form may be a part): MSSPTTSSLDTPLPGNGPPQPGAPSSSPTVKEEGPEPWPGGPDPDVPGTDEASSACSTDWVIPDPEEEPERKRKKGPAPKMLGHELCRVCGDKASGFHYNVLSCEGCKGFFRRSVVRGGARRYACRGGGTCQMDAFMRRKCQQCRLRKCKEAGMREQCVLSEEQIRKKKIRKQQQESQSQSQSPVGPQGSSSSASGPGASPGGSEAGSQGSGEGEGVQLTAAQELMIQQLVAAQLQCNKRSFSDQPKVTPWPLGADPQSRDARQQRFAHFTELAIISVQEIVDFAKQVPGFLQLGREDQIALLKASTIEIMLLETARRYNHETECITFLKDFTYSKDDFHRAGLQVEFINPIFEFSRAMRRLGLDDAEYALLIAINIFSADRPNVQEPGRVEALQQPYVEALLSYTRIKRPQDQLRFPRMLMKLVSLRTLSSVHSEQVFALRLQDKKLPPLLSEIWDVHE
Estrogen-related receptor gamma (Homo sapiens), sequence (P62508 whole entry, looked up, the tested form may be a part): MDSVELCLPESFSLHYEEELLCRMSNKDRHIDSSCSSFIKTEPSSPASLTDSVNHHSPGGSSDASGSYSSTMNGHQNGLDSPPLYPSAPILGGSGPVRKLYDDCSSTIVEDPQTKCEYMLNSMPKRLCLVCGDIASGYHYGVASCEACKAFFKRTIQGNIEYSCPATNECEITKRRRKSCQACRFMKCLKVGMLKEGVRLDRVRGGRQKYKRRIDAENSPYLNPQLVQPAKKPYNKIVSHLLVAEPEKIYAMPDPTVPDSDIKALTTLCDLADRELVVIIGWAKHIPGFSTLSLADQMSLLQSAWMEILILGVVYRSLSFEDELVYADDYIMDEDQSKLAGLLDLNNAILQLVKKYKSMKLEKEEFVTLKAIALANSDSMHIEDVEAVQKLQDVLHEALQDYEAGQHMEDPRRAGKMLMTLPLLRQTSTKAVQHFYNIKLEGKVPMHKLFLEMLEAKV

For the compound `CCc1c(Br)c(Br)c(Br)c(Br)c1Br`, the outcome in assay [1], in assay [2], in assay [3], in assay [4], in assay [5] and in assay [6] was inactive. The outcome in assay [7], in assay [8], in assay [9], in assay [10], in [11] and in [12] was inactive. Further, the result in assay [13] and in [15] was inactive. For the same compound, the AC50 in assay [14] was 26.8 µM (active).
For the compound `C=CC(=O)OCC(F)(F)C(F)(F)C(F)(F)C(F)(F)C(F)(F)C(F)(F)C(F)(F)F`, the result in assay [1], in [2], in [3], in assay [4], in assay [5] and in assay [8] was inactive. Also, the call in [16], in assay [17], in [10], in [11], in assay [18] and in assay [12] was inactive. For the same compound, in [14], the result was inactive. In addition, the AC50 in assay [6] was 15.6 µM (active).
Turning to `CC(=O)Nc1ccc(N=Nc2cc(C)ccc2O)cc1`, the compound was classed as inactive in [1], in [2], in [5], in assay [6], in assay [7] and in assay [8]. The call in [9], in assay [10], in [18], in [19], in [12] and in assay [13] was inactive. Moreover, the outcome in assay [14] was inactive. Further, the AC50 was 11.6 µM (active) in [3] and 13.6 µM (active) in assay [4].
For the compound `Nc1ccc([N+](=O)[O-])cc1O`, the outcome in [1], in assay [2], in assay [3], in [4], in [5] and in assay [6] was inactive. Further, the call in assay [8], in assay [16], in assay [17], in assay [10], in assay [11] and in assay [12] was inactive. In addition, the compound was called inactive in assay [13] and in [14].

The AC50 is the concentration giving half of the maximal activity seen.
